Bioassay records (PubChem)
HT1080 IDH1KD tx – qHTS for induction of synthetic lethality in tumor cells producing 2HG: qHTS for the HT-1080-IDH1KD cell line; HT-1080 IDH1 knockdown viability, ATP luminescence, 48 h; Potency, µM (highest dose often 46.1 µM), without a hit: at the top dose activity, negative = toxicity, hits mostly cytotoxic; actives 2% (n = 360,000); AID 686971, 2013;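 further: 0% = DMSO wells and -100% = cell-free medium wells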
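Using the IDH1-knockdown HT-1080 line run in the same batch and compound series as the NT line, viability after 48 h at 37 °C was determined by CellTiter-Glo luminescence and expressed as % activity.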
KB-3-1 tox – qHTS assay for MDR1-selective chemotherapeutics: Primary screen using the parental adenocarcinoma cell KB-3-1. KB-3-1 viability, CellTiter-Glo ATP luminescence, 72 h. Potency, µM (top dose mostly 46.1 µM), hits mostly cytotoxic. actives 1.4% (n = 400,000). AID 1347075, 2019; further: on the % scale 0 is the no-effect control and ±100 the full control effect; nearly all actives have a fitted effect of over 60% in size
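Viability of parental KB-3-1 cells, measured by CellTiter-Glo luminescence, followed a 72 h incubation at 37 °C with pinned compounds in phenol-red-free DMEM containing 10% FBS.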
MCF10A rereplic – A quantitative high throughput screen for small molecules that induce DNA re-replication in MCF 10a normal breast cells; MCF 10A DNA re-replication, Hoechst nuclear intensity, 48 h; Potency, µM (highest dose often 46.1 µM), inactives show at the highest dose activity, positive = re-replication, most hits filed as activators; actives 2.9% (n = 350,000); further: % of control where 0% means no effect; nearly all actives have a fitted effect of over 50% in size
HT1080NT lethal – qHTS for induction of synthetic lethality in tumor cells producing 2HG: qHTS for the HT-1080-NT fibrosarcoma cell line; HT-1080-NT fibrosarcoma viability, CellTiter-Glo ATP luminescence, 48 h; Potency, µM (top dose mostly 46.1 µM), for the others: at the highest dose activity, negative = less viability, hits mostly cytotoxic; actives 1.6% (n = 360,000); AID 686970, 2013;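 further: NT is the 2HG producing partner of a matched IDH1 knockdown line; 0% = DMSO-treated cells and -100% = media-only wells without cells; nearly all actives have a fitted effect of over 55% in size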
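A 48-hour cytotoxicity screen used HT-1080-NT cells plated 2 hours before compound delivery. ATP-based CellTiter-Glo luminescence measured viability, normalized to DMSO and no-cell controls.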
KB-V1 MDR tox – qHTS assay for MDR1-selective chemotherapeutics: Primary screen using the drug-selected MDR subline cells KB-V1; KB-V1 MDR cells viability, CellTiter-Glo, 72 h; Potency, µM (series often up to 46.1 µM), usual class: cytotoxic; actives 3.4% (n = 400,000); AID 1347076, 2019; further: on the % scale 0 is the no-effect control and ±100 the full control effect; nearly all actives have a fitted effect of over 60% in size
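Readout: CellTiter-Glo luminescence, 10 min after addition. Cells: KB-V1 MDR subline, 72 h at 37 degrees C with compound. Analysis: corrected, normalized data fitted to concentration-effect curves.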
SW480 rerep – A quantitative high throughput screen for small molecules that induce DNA re-replication in SW480 colon adenocarcinoma cells; SW480 DNA re-replication, Hoechst DNA content imaging, 48 h; Potency, µM (doses to about 46.1 µM), without a hit: top-dose re-replication activation, hits mostly activators; actives 1.8% (n = 340,000); AID 624297, 2012; further: % of control where 0% means no effect; nearly all actives have a fitted effect of over 55% in size
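Per well, 250 cells were exposed to pinned compound for 48 hr. Nuclear DNA was visualised with Hoechst (40 min, 37 C) and total object intensity recorded by fluorescence scanning.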
* hit, by the source's call; [ ] = remark or other dose. Shown are actives, neighbours in structure and some others; about 7.9% of the full set was active somewhere. The call rests on the fitted dose curve; in most records, active means well fitted curve in the direction sought with a large enough effect; inconclusive means small, poorly fitted or top-dose-only effect, or another doubt; inactive means no such curve, though single readings can be large; an effect the other way counts as inactive or inconclusive. Potency means the concentration at half of the fitted maximal effect.

COc1ccc(C)cc1S(=O)(=O)N1CCN(C/C=C/c2ccccc2)CC1 was read as HT1080 IDH1KD tx -4.9%, KB-3-1 tox inactive, MCF10A rereplic 0.3%, HT1080NT lethal -3.6%, KB-V1 MDR tox 18.4µM* and SW480 rerep -2.6%.
COc1ccc(NC(=O)COC(=O)c2c(NC(C)=O)sc(C)c2C)cc1 was read as HT1080 IDH1KD tx -7.1%, KB-3-1 tox inconclusive, HT1080NT lethal 0.7% and KB-V1 MDR tox inactive.
For Cc1ccc(-n2ccnc(NCCc3ccc(S(N)(=O)=O)cc3)c2=O)c(C)c1 the results were KB-3-1 tox inactive and KB-V1 MDR tox inactive.
For O=C(NC(c1ccccc1)c1ccsc1)C1CCN(Cc2ccc(Cl)c(Cl)c2)CC1 (centres undefined) the results were HT1080 IDH1KD tx 4.3%, KB-3-1 tox inactive, HT1080NT lethal 9.0% and KB-V1 MDR tox inactive.
Screening COCCN1C(=O)CN(S(C)(=O)=O)CC1(C)C(=O)NCc1ccccc1 (centres undefined) returned HT1080 IDH1KD tx 18.9%, KB-3-1 tox inactive, HT1080NT lethal 23.9% and KB-V1 MDR tox inactive.
For O=C/C(=C\Nc1ccccn1)c1nc2ccccc2o1 the results were HT1080 IDH1KD tx inconclusive, KB-3-1 tox inactive, MCF10A rereplic 20.6µM*, HT1080NT lethal -23.3%[9.24 µM], KB-V1 MDR tox inactive and SW480 rerep inconclusive.
`COc1ccc(CC(=O)OCC(=O)N2CCCc3ccccc32)cc1OC` gave HT1080 IDH1KD tx -0.3%, KB-3-1 tox inactive, MCF10A rereplic -20.0%, HT1080NT lethal 5.4%, KB-V1 MDR tox inactive and SW480 rerep -117.9%.
`C=Cn1cc(CNC[C@H]2O[C@@H](n3ccc(N)nc3=O)[C@H](O)[C@@H]2O)c(C)n1` gave HT1080 IDH1KD tx 3.3%, KB-3-1 tox inactive, HT1080NT lethal 1.8% and KB-V1 MDR tox inactive.
For C[C@H]1CN([C@@H](C)CO)C(=O)CCCn2nncc2CO[C@H]1CN(C)C(=O)NC1CCCCC1 the results were HT1080 IDH1KD tx 9.5%, KB-3-1 tox inactive, HT1080NT lethal 10.6% and KB-V1 MDR tox inactive.
Screening CCN(C(=O)COC(=O)C1CC1C)c1c(N)n(Cc2ccccc2)c(=O)[nH]c1=O (centres undefined) returned HT1080 IDH1KD tx 6.6%, KB-3-1 tox inactive, MCF10A rereplic -0.4%, HT1080NT lethal 10.8%, KB-V1 MDR tox inactive and SW480 rerep -1.7%.
For Cc1nnc(NC(=O)C2c3ccccc3Oc3ccccc32)s1 the results were HT1080 IDH1KD tx inconclusive, KB-3-1 tox inconclusive, MCF10A rereplic 13µM*, HT1080NT lethal -21.9%, KB-V1 MDR tox inactive and SW480 rerep inconclusive.
`C=CCc1cccc2cc(C(=O)NCCc3c(C)[nH]c4c(C)cccc34)c(=O)oc12` gave KB-3-1 tox inactive and KB-V1 MDR tox inactive.
For Cc1ccn2c(Nc3ccc4c(c3)OCO4)c(-c3ccccn3)nc2c1 the results were HT1080 IDH1KD tx inconclusive, KB-3-1 tox inconclusive, MCF10A rereplic -3.1%, HT1080NT lethal inconclusive, KB-V1 MDR tox inactive and SW480 rerep 14.2%.
Cc1ccc(S(=O)(=O)N2CCN(C(=O)[C@H](Cc3ccccc3)NC(=O)c3ccco3)CC2)cc1C was read as HT1080 IDH1KD tx -13.5%, KB-3-1 tox inactive, MCF10A rereplic 1.5%, HT1080NT lethal -2.6%, KB-V1 MDR tox 11.6µM* and SW480 rerep 0.4%.
For CCCNC(=O)C(=O)Nc1ccc2c(c1)N(S(=O)(=O)c1cccs1)CCC2 the results were HT1080 IDH1KD tx inconclusive, KB-3-1 tox inconclusive, MCF10A rereplic 14.6µM*, HT1080NT lethal inconclusive, KB-V1 MDR tox inconclusive and SW480 rerep 18.4µM*.
Screening COc1cccc(CNC(=O)[C@@H]2CCCN2C(=O)[C@@H]2CCCN2C(=O)OC(C)(C)C)c1 returned HT1080 IDH1KD tx 0.4%, KB-3-1 tox inactive, HT1080NT lethal 10.5% and KB-V1 MDR tox inactive.
Screening COc1cc(NC(=O)Nc2nc(C(N)C(C)C)cs2)cc(OC)c1OC (centres undefined) returned HT1080 IDH1KD tx inconclusive, KB-3-1 tox inactive, HT1080NT lethal 16.4µM* and KB-V1 MDR tox inactive.
CCCCc1ccc(NC(=S)Nc2ccc(Cl)c(S(=O)(=O)N(C)C)c2)cc1 was read as HT1080 IDH1KD tx 20.6µM*, KB-3-1 tox inconclusive, MCF10A rereplic inconclusive, HT1080NT lethal inconclusive, KB-V1 MDR tox 23.1µM* and SW480 rerep 8.1%.
COc1ccc2nc(N)sc2c1 was read as HT1080 IDH1KD tx 12.7%, KB-3-1 tox inconclusive, MCF10A rereplic 0.1%, HT1080NT lethal 8.5%, KB-V1 MDR tox inactive and SW480 rerep -11.7%.
Cc1[nH]n(-c2ccccc2)c(=O)c1/C=N/NC(=O)c1cccc([N+](=O)[O-])c1 was read as HT1080 IDH1KD tx inconclusive, KB-3-1 tox inconclusive, MCF10A rereplic inconclusive, HT1080NT lethal inconclusive, KB-V1 MDR tox inconclusive and SW480 rerep 3.66µM*.
Screening Cc1cc(C)nc(SCCCn2c(=O)[nH]c3ccccc32)n1 returned HT1080 IDH1KD tx 2.4%, KB-3-1 tox inactive, MCF10A rereplic 0.8%, HT1080NT lethal -1.6%, KB-V1 MDR tox 9.2µM* and SW480 rerep -4.1%.
CCN(CC)c1ccc(C(=O)NNC(=O)C2CSC3(C)CCC(=O)N23)cc1 (centres undefined) was read as HT1080 IDH1KD tx 3.1%, KB-3-1 tox inactive, MCF10A rereplic -0.1%, HT1080NT lethal -1.8%, KB-V1 MDR tox inactive and SW480 rerep 8.4%.
For COc1ccc(CNn2c(-c3cccc(C)c3)nc3ccccc3c2=O)cc1OC the results were HT1080 IDH1KD tx 8.5%, KB-3-1 tox inactive, MCF10A rereplic 0.4%, HT1080NT lethal 0.4%, KB-V1 MDR tox 23.1µM* and SW480 rerep -1.3%.
